# From the OligoGym collection
# Assays:
# Assay in all cases: pooled miR-30 sensor sort-seq; sequence = guide strand
# Conditions in all cases: shRNA
# ASNSD1 = target: ASNSD1
# ASF1A = target: ASF1A
# ASCL1 = target: ASCL1
# ASPRV1 = target: ASPRV1
# ATHL1 = target: ATHL1
# ATOX1 = target: ATOX1
# ATG16L1 = target: ATG16L1
# Note: reference of the scale not given here.
sequence,measurement,setting,value
TTCCATAGAAACACATTGCCTC,sensor-assay potency score (higher = more potent),ASNSD1,0.13
TCGAAGGTGATCTCGAACTGGA,sensor-assay potency score (higher = more potent),ASF1A,-0.487
ATGGAGTTCAAGTCGTTGGAGT,sensor-assay potency score (higher = more potent),ASCL1,-1.08
TGAAATACAAACATATGCCTTC,sensor-assay potency score (higher = more potent),ASF1A,0.343
TTCTAGAAGAAATTCGACCCAG,sensor-assay potency score (higher = more potent),ASNSD1,-0.284
TTCTTCAATAATATTCTCCCTA,sensor-assay potency score (higher = more potent),ASNSD1,0.32
TTGCCTAGGGACACCGCTGTAT,sensor-assay potency score (higher = more potent),ASPRV1,-1.05
TAAACCATTTGTACAAAACTTC,sensor-assay potency score (higher = more potent),ASCL1,-0.297
TAAGATTATATAGTAAGTCCTC,sensor-assay potency score (higher = more potent),ASNSD1,-0.501
TACTCATCTTCTTGTTGGCCGC,sensor-assay potency score (higher = more potent),ASCL1,-0.58
AAGTCGTTGGAGTAGTTGGGGG,sensor-assay potency score (higher = more potent),ASCL1,-0.573
TTCACTGTAAACCAATGTCTAC,sensor-assay potency score (higher = more potent),ASCL1,-1.2
TTGGTGCTGAAGTACAACTGGT,sensor-assay potency score (higher = more potent),ASCL1,-0.518
TTGACCAACTTGACGCGGTTGC,sensor-assay potency score (higher = more potent),ASCL1,0.134
AATACATTAACAACATTTCTAT,sensor-assay potency score (higher = more potent),ASCL1,-0.252
TTGCGCTCGCGCTCGTTGCGGC,sensor-assay potency score (higher = more potent),ASCL1,-0.896
TTGATCTTGTCAGCCACCGCCA,sensor-assay potency score (higher = more potent),ATHL1,-0.876
ATACTTAACTCCTCCAAGCTTA,sensor-assay potency score (higher = more potent),ATOX1,-0.272
TTCCTGTTTTCTTCAGGGTTGC,sensor-assay potency score (higher = more potent),ATOX1,-0.392
TTCAGGGTTGCAAGCAGAGTGT,sensor-assay potency score (higher = more potent),ATOX1,-1.04
TAACTCCTCCAAGCTTATTGAG,sensor-assay potency score (higher = more potent),ATOX1,-1.42
TTTCTTCAGGGTTGCAAGCAGA,sensor-assay potency score (higher = more potent),ATOX1,-1.16
AATGCAGACCTTCTTGTTGGGC,sensor-assay potency score (higher = more potent),ATOX1,-0.556
TTTCCTGTTTTCTTCAGGGTTG,sensor-assay potency score (higher = more potent),ATOX1,-0.588
TTCAGCACAGCCTCCACAGGTC,sensor-assay potency score (higher = more potent),ATOX1,-0.0676
TTCCCTGTGAGCACACTCCAGA,sensor-assay potency score (higher = more potent),ATG16L1,-0.634
TGGAACATCAGGATACTCGGGA,sensor-assay potency score (higher = more potent),ATHL1,-0.126
TAGGAAACAGTCTTTCCTGTTT,sensor-assay potency score (higher = more potent),ATOX1,-0.521
TCAATGCAGACCTTCTTGTTGG,sensor-assay potency score (higher = more potent),ATOX1,-0.56
TATTGAGGACCCGAGAGACAGC,sensor-assay potency score (higher = more potent),ATOX1,-1.44
